Values joined by “and” are separate entries in the source; they are usually repeats but may differ in a detail not shown here. Equal entries are not always repeated. A structure can be active in one record and inactive in another. Active and inactive are the calls of the source. Rule for the calls: active = hit-call score of the fitted dose curve at least 0.9, where 1 is the maximum; inactive = score below 0.9.
Assay: APR_HepG2_P-H2AX_24hr: Apredica 24-hour HepG2 Assay for H2AX Phosphorylation (AID 2282920)
Settings: high-content imaging, actives raise or lower the signal
Experimental: APR_HepG2_24hr is a cell-based, multiplexed-readout assay that uses HepG2, a human liver cell line, with measurements taken at 24 hours after chemical dosing in a 384-well plate.APR_HepG2_P-H2AX_24hr is one of 10 assay component(s) measured or calculated from the APR_HepG2_24hr assay. It is designed to make measurements of dna content, a form of viability reporter, as detected with fluorescence intensity signals by HCS Fluorescent Imaging technology.Data from the assay component APR_HepG2_P-H2AX_24hr was analyzed into 1 assay endpoint. This assay endpoint, APR_HepG2_P-H2AX_24hr, was analyzed with bidirectional fitting relative to DMSO as the negative control and baseline of activity. Using a type of viability reporter, measures of protein for gain or loss-of-signal activity can be used to understand the signaling at the pathway-level as they relate to the gene . Furthermore, this assay endpoint can be referred to as a primary readout, because this assay has produced multiple assay endpoints where this one serves a signaling function. To generalize the intended target to other relatable targets, this assay endpoint is annotated to the dna binding intended target family, where the subfamily is cellular response to DNA damage stimulus.
Cells were treated with dimethyl sulfoxide (DMSO) as a solvent control at a final concentration of 0.5% v/v or with compounds in DMSO with a resulting final DMSO concentration of 0.5% v/v. Compound treatment was done at concentrations of 0.39, 0.78, 1.56, 3.12, 6.24, 12.5, 25, 50, 100, and 200 uM in duplicate on each plate. Cells were treated with compounds for 1, 24, or 72 hr. Carbonyl […] m-chloro-phenylhydrazone (CCCP) and taxol were used as positive controls for mitochondrial function and cytoskeletal stability, respectively; DMSO served as the negative control for this experiment. Cells were fixed by the direct addition of 50 uL formaldehyde in Hank's Balanced Salt Solution (HBSS) to a final concentration of 3.7%. After incubation in the fixation medium for 30 min at room temperature (293-298 K), cells were rinsed twice with HBSS and treated with cell permeabilization buffer (16 uL of 0.5% Triton X-100) for 10 min at room temperature (293-298 K) before labeling. For mitochondrial membrane potential and mitochondrial measurements, pre-fixed cells were incubated with 50 uL of MitoTracker Red CMXRos (Invitrogen) at a concentration of 250 nM for 30 min before fixation. In the remaining cases, post-fixed cells were labeled by incubation with a multiplexed mixture of primary antibodies in HBSS for 60 min at room temperature (293-298 K) to detect immunoreactivity of c-Jun (1:500), phospho-histone H3 (1:100), phospho-histone H2A.x (1:200), p53 (1:400), alpha-tubulin (1:200) and Hoechst 33342 (2 ug/mL). Cells were labeled for multiplexed imaging on two separate plates: a) Hoechst 33342, MitoTracker Red, phospho-histone H3, and alpha-tubulin, and b) Hoechst 33342, phospho-histone H2A.x, and c-Jun. A final rinse with HBSS (50 uL) was performed before analysis. The primary and secondary antibodies for the proteins were phospho-histone H3 (rabbit anti-phospho-histone H3 and FITC-donkey anti-rabbit IgG), phospho-histone H2A.x (mouse anti-phospho-histone H2A.x and FITC-donkey anti-mouse IgG), c-Jun (rabbit anti-phospho-c-Jun and Cy3-donkey anti-rabbit IgG), p53 (sheep anti-p53 and Cy5-donkey anti-sheep IgG), alpha-tubulin (mouse anti-alpha-tubulin and Cy5-donkey anti-mouse IgG). These antibodies are available as the CellCiphr HepG2 assay kit (Millipore).Digital images of each well were captured using a Cellomics ArrayScan VTI (Thermo Scientific Cellomics) (0.8 NA objective, 0.63x optical coupler, and XF-93 filter set) at 20x magnification. The images were acquired using the autofocus feature of the ArrayScan instrument, which entails the following steps. First, the camera focuses on channel 1 (Hoechst 33342), where nuclei are identified. Second, a Z offset of 1 um is used for capturing mitochondria (MitoTracker Red). […]

SMILES	outcome	AC50
CCC(C)OC(=O)N1CCCCC1CCO (stereo not given)	inactive	
CCCCC(CC)CN1C(=O)C2C3C=CC(C3)C2C1=O (stereo not given)	inactive	
O=C(O)c1ccccc1	inactive	
COC(=O)c1ccccc1S(=O)(=O)NC(=O)Nc1nc(OC(F)F)cc(OC(F)F)n1	inactive	
CCOC(=O)[C@H](C)Oc1ccc(Oc2nc3ccc(Cl)cc3o2)cc1	inactive	
COC(=O)CSc1cc(N=c2sc(=O)n3n2CCCC3)c(F)cc1Cl	inactive	
S=C([S-])NCCNC(=S)[S-].[Mn+2]	inactive	
CC1(C)C(C=C(Cl)Cl)C1C(=O)OCc1cccc(Oc2ccccc2)c1 (stereo not given)	inactive	
COc1c(Cl)ccc(Cl)c1C(=O)O	inactive	
CCCN(CCC)c1c([N+](=O)[O-])cc(C(F)(F)F)c(N)c1[N+](=O)[O-]	inactive	
CCC(O)=C1C(=O)CC(C(=O)O)CC1=O (stereo not given)	inactive	
C=CCOC(Cn1ccnc1)c1ccc(Cl)cc1Cl (stereo not given)	inactive	
CC(C)(c1ccc(O)cc1)c1ccc(O)cc1	inactive	170 µM (active) and 110 µM (active)
CC(=O)S[C@@H]1CC2=CC(=O)CC[C@]2(C)[C@H]2CC[C@@]3(C)[C@@H](CC[C@@]34CCC(=O)O4)[C@H]12		46.4 µM (active)
COc1nc(C)nc(NC(=O)NS(=O)(=O)c2ccccc2OCCCl)n1	inactive	
N[C@@H](Cc1cc(I)c(Oc2ccc(O)c(I)c2)c(I)c1)C(=O)O	inactive	
C[C@]12C[C@H](O)[C@H]3[C@@H](CCC4=CC(=O)CC[C@@]43C)[C@@H]1CC[C@@H]2C(=O)CO		96.6 µM (active)
CCOC(=O)C(C)Oc1ccc(Oc2cnc3cc(Cl)ccc3n2)cc1 (stereo not given)	inactive	
COCCO	inactive	
c1ccc2[nH]c(-c3cscn3)nc2c1	inactive	

SMILES	outcome	AC50
CCCOC(=O)NCCCN(C)C	inactive	
S=C(S)NCCNC(=S)S.[Mn+2].[S-]C([S-])=NCCN=C([S-])[S-].[Zn+2]		50 µM (active) [middle of 7 runs]
CCOC(=O)NCCOc1ccc(Oc2ccccc2)cc1	inactive	
CCN(CC)C(=O)c1cccc(C)c1	inactive	
OB(O)O	inactive	
O=C(c1ccc(O)cc1O)c1ccc(O)cc1O	inactive	
CCCCCCC(C)OC(=O)COc1nc(F)c(Cl)c(N)c1Cl (stereo not given)	inactive	
C[C@]12CC[C@@H]3c4ccc(O)cc4C[C@@H](CCCCCCCCCS(=O)CCCC(F)(F)C(F)(F)F)[C@H]3[C@@H]1CC[C@@H]2O (stereo not given in full)	inactive	
CCSC(=O)N(CC(C)C)CC(C)C	inactive	
N#CSCSc1nc2ccccc2s1	inactive	
c1ccc(Nc2ccccc2)cc1	inactive	
C#C[C@]1(O)CC[C@H]2[C@@H]3CCC4=CC(=O)CC[C@@H]4[C@H]3CC[C@@]21CC	inactive	
Cc1nn(C)c(Oc2ccccc2)c1C=NOCc1ccc(C(=O)OC(C)(C)C)cc1	inactive	
CSC(=O)c1cccc2nnsc12	inactive	
CCOC(=O)COc1cc(-n2ncc(C(F)(F)F)c(C)c2=O)c(F)cc1Cl	inactive	
C#CCOC(=O)[C@@H](C)Oc1ccc(Oc2ncc(Cl)cc2F)cc1	inactive	
COC(=O)c1ccccc1C(=O)O	inactive	
CCCCOC(=O)[C@@H](C)Oc1ccc(Oc2ccc(C(F)(F)F)cn2)cc1	inactive	
COC(=O)c1ccc(CNS(C)(=O)=O)cc1S(=O)(=O)NC(=O)Nc1nc(OC)cc(OC)n1	inactive	

Reference: PubChem BioAssay (EPA / NIEHS)
